# Measured values as given in PubChem BioAssay (EPA / NIEHS).
# The source made the active and inactive calls. How the source made its calls: active means hit-call score of the fitted dose curve at least 0.9, where 1 is the maximum; inactive means score below 0.9.
# Test: CCTE_Shafer_MEA_acute_network_burst_percentage: CCTE's Neural Acute Assay for Percentage of Network Bursts, Shafer Lab (AID 2284022);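 further: curves fitted for loss so actives lower network burst percentage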
# Experimental: CCTE_Shafer_MEA_acute assay is conducted using Axion Biosystems 48 well microelectrode array (MEA) plates and Maestro recording system. Each well of the MEA plate contains a grid of 16 microelectrodes embedded in the culture surface. Electrically active cells, such as neurons, can be cultured over the electrodes, and electrical activity in these cells can be recorded extracellularly. The spontaneous firing of neurons is captured from each electrode on a microsecond timescale providing both temporally and spatially precise data. […] The CCTE_Shafer_MEA_acute assay uses primary cultures of rat cortical neurons. As these cultures mature over time, neural networks develop functional activity and form cohesive networks in which electrical activity can be highly coordinated. Baseline 40-minute recordings are made on days post-plating 13 or 15, followed by a secondary 40-minute recording after chemical exposure.CCTE_Shafer_MEA_acute_network_burst_percentage is a component of the CCTE_Shafer_MEA_acute assay. It measures the percent of spikes (action potential firings) in network bursts (temporally-clustered groups of spikes across multiple electrodes) as the number of spikes occuring in network bursts divided by the total number of spikes during a recording in a microelectrode array (MEA) using Axion Biosystems Maestro 768 channel amplifier with the AxIS adaptive spike detector. The recordings before and after chemical treatment are used to calculate a percent change in the network burst percentage in each well.Data from the assay component CCTE_Shafer_MEA_acute_network_burst_percentage was analyzed into 1 assay endpoint. This assay endpoint, CCTE_Shafer_MEA_acute_network_burst_percentage, was analyzed in the negative analysis fitting direction relative to DMSO as the negative control and baseline of activity. Using a type of functional reporter, gain or loss-of-signal activity can be used to understand electrical activity.
# Spontaneous activity in the cortical cultures was recorded using an Axion Biosystems Maestro 768 channel amplifier and Axion Integrated Studios (AxIS) v1.8 (or later) software. The amplifier recorded from all channels simultaneously (gain = 1200 x; sampling rate = 12.5 kHz/channel): raw signals were filtered with a Butterworth band-pass filter (300-5000 Hz), which filters out slower local field potentials leaving only fast potentials, i.e., "spikes", arising from extracellular currents associated with action potentials (Pine 2006; Wheeler and Nam 2011). On-line spike detection of filtered signals was conducted with the AxIS adaptive spike detector, using a threshold of 8x the root mean squared (rms) noise on each channel. Any electrodes with rms noise levels greater than 5 uV were grounded (e.g., no data were recorded). Once grounded, an electrode was grounded for the duration of the experiment. All recordings were conducted at 37 C. Wells were deemed usable if on the day of the exposure >/= 10 electrodes were active (defined as >/= 5 spikes/min). On DIV 13 or 15, a minimum of three wells from one cortical culture preparation were treated with each compound (0.03-40 uM). Prior to recording baseline activity, each mwMEA plate was placed in the Maestro at 37 C and allowed to sit for 20 min while firing rates stabilized. Baseline activity (40 min) was recorded before the addition of each compound. An additional 40 min of spontaneous activity was recorded in the presence of each compound. Changes in network parameters relative to baseline were assessed following compound treatment.
Structure (SMILES),AC50,outcome
COc1ccc(OC(F)(F)F)cc1CN[C@H]1CCCN[C@H]1c1ccccc1,3.09 µM (active),
O=C(O)CN(CC(=O)O)CC(=O)O,,inactive
CCCCC(CC)COP(=O)(OCC(CC)CCCC)OCC(CC)CCCC (stereo not drawn),,inactive
CCN(CC)CCOc1ccc(C(=C(Cl)c2ccccc2)c2ccccc2)cc1,,inactive
NC(=Nc1ccccc1)Nc1ccccc1,,inactive
CC(N)=O,,inactive
CCCC(=O)O,,inactive
Cc1ccc(C(C)(C)C)c(O)c1,,inactive
C/C=C/c1ccc(OC)cc1,,inactive
O=C1OC(c2ccc(O)cc2)(c2ccc(O)cc2)c2ccccc21,31 µM (active),
CC(C)COC(=O)CCCCC(=O)OCC(C)C,,inactive
Cc1cc(Cc2ccc(N)c(C)c2)ccc1N,29.6 µM (active),
CN(C)C(=O)NC1(c2ccccc2)CCN(CC[C@@]2(c3ccc(F)c(F)c3)CN(C(=O)c3ccccc3)CCO2)CC1,5 µM (active),
c1ccc2occc2c1,,inactive
CCc1cc(C2=C(C(=O)O)N(c3ccccc3C(F)(F)F)S(=O)(=O)c3ccccc32)cc2c1OCO2,,inactive
O=C(N[C@@H](c1ccccc1)[C@@H]1CCCCN1)c1cccc(C(F)(F)F)c1Cl,9.12 µM (active),
Nc1nc(=S)c2[nH]cnc2[nH]1,,inactive
CSc1ccc(Oc2ccc(S(N)(=O)=O)cc2CN(C)C)cc1C,,inactive
OCC(CO)n1cnc(-c2ccc(F)cc2)c1-c1ccnc(Oc2ccccc2)n1,,inactive
Cc1c(C)c2c(c(C)c1O)CCC(C)(COc1ccc(CC3SC(=O)NC3=O)cc1)O2 (stereo not drawn),,inactive
CC(C)NCC(O)c1ccc(O)c(O)c1 (stereo not drawn),,inactive
Cc1cc(SC2=C(O)C[C@@](CCc3ccc(N)cc3)(C(C)C)OC2=O)c(C(C)(C)C)cc1CO,,inactive
Oc1ccc(O)cc1,,inactive
Cc1ccc(-c2cc(C(F)(F)F)nn2-c2ccc(S(N)(=O)=O)cc2)cc1,,inactive
COC(=O)[C@H]1[C@H]2C[C@@H]3c4[nH]c5cc(OC)ccc5c4CCN3C[C@H]2C[C@@H](OC(=O)c2cc(OC)c(OC)c(OC)c2)[C@@H]1OC,,inactive
CC1=C(C)S(=O)(=O)CCS1(=O)=O,,inactive
CN(C)C(=O)NC1(c2ccccc2)CCN(CCC[C@]2(c3ccc(Cl)c(Cl)c3)CCCN(C(=O)c3ccccc3)C2)CC1,7.5 µM (active),
CN(C)CCCN1c2ccccc2Sc2ccc(Cl)cc21,,inactive
